TRHR enhancer-1 – allosterically enhances the human TRH receptor; 0.66% of 360,000 active; TRHR cells, fluo-8 calcium fluorescence, EC20 TRH enhancement; P34981; enhancement, % at 2 µM; in the data active = enhancement above about 30%; note: 0% is about no effect
Target sequence (P34981 whole entry, looked up): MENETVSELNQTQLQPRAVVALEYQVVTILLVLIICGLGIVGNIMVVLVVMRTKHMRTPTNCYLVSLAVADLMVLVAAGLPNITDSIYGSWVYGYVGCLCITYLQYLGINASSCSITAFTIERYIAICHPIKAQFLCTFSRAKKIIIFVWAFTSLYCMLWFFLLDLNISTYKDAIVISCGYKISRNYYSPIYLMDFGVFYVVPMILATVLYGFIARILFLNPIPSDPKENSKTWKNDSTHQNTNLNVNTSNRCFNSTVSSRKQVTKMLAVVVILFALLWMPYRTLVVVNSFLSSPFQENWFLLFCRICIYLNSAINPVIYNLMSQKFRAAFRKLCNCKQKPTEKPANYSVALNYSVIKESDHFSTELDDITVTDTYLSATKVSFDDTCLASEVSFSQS
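Enhancer read-out: after compound pinning and an initial kinetic agonist-mode read, an EC20 of TRH (10 nM final) was injected and fluo-8 calcium signal (Ex 480/Em 530) followed at 1 s/cycle for 100 cycles in TRHR-expressing cells.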
D1 agonist – agonists of human D1 dopamine receptor. P21728. HEK293 T-REx D1 cells, calcium flux, agonist mode. activation, % at 2 µM. 1% of 360,000 active. AID 504660; note: 0% is about no effect
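Agonism was scored from calcium flux recorded over 180 s (1 read/s) after pintool compound addition, following a 10-cycle baseline. Cells were inducible force-coupled HEK293 TREx D1, plated overnight at 30 C and loaded with no-wash calcium dye.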
D1 antag – blocks dopamine activation of the human D1 receptor; P21728; HEK293 TREx D1 cells, calcium flux, dopamine EC80; hits give low values; activity change, negative = inhibition, % at 10 µM; 3.2% of 360,000 active; AID 504652; in the data active = activity change below about -30%; note: % is set by controls: 0 for no effect and ±100 for the full control effect
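Calcium flux readout: force-coupled, inducible Hek293 Trex D1 line, cells induced overnight at 30 C with tetracycline, dye-loaded 30–90 min at RT. Antagonism scored against EC80 dopamine challenge given 180 s after compound.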
TRHR agonist-1 – agonists of human TRH receptor; 0.18% of 360,000 active; AID 493084; activation, % at 2 µM; P34981; TRHR cells, calcium flux fluo-8, FDSS agonist mode; note: 0% is about no effect
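Read-out: compound-evoked intracellular calcium rise in TRHR cells, fluo-8 dye, kinetic FDSS fluorescence at 1 s/cycle following a 10-cycle baseline. Cells cultured overnight before dye loading (30 min–1.5 h, RT).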
D1 PAM – enhances dopamine response at the human D1 receptor; HEK293 TREx D1 cells, calcium flux, dopamine EC20 potentiation; potentiation, % at 10 µM; 0.036% of 360,000 active; AID 504651; in the data active = potentiation above about 30%; note: 0% is about no effect
TRHR enhancer-2 – human TRH receptor allosteric enhancement confirmation. shares compounds with TRHR enhancer-1. TRH receptor cell assay, enhancer confirmation qHTS. activity change, negative = inhibition, % at 46.1 µM. 970 tested, under 10 active; active = well fitted curve in the direction sought with a large enough effect; inconclusive = small, poorly fitted or top-dose-only effect, or another doubt; inactive = no such curve, though single readings can be large; an effect the other way counts as inactive or inconclusive;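 note: compound effect scored on response to added TRH at EC20 of 10 nM; 0% is about no effect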
TRHR agonist-2 – confirmation of human TRH receptor agonists. shares compounds with TRHR enhancer-1. TRHR-expressing cells, agonist activation read-out. Potency, µM (highest dose often 46.1 µM), for inactives: top-dose activation, usual class: activators. 8% of 970 active. AID 493078; active = well fitted curve in the direction sought with a large enough effect; inconclusive = small, poorly fitted or top-dose-only effect, or another doubt; inactive = no such curve, though single readings can be large; an effect the other way counts as inactive or inconclusive; note: potency is the fitted concentration of half-maximal effect; 0% is about no effect; nearly all actives have a fitted effect of over 75% in size
* hit, by the source's call; ? = inconclusive; · = no result shown; ! = not active in a repeat. Compounds with a hit are over-represented: about 4.7% of the library has one in this group of screens. Cut-off read from the data, not from the text of the source, unless noted: active = activation above about 30%; inactive = the rest.

SMILES	TRHR enhancer-1	D1 agonist	D1 antag	TRHR agonist-1	D1 PAM	others
Cc1cccc(Cn2cccc(C(=O)Nc3nnc(C)s3)c2=O)c1	-2.3	-1.3	·	-0.2	-0.1
COc1ccc(-c2nn3c(=O)cc(CN4CCN(C(=O)COc5ccc(F)cc5)CC4)nc3s2)cc1	-5.9	0.4	-24.5	-0.1	-0.6
CN1C(=O)C(=Cc2ccc(N3CCOCC3)o2)C(=O)N(C)C1=O	14.0	45.2*	14.8	-0.1	-2.5
COc1ccc(C)cc1NC(=O)c1cccn(Cc2ccccc2Cl)c1=O	-1.5	-0.1	6.0	0.0	-4.8
CCC(C(=O)Nc1ccccc1F)N1C(=O)CN=C(c2ccccc2)c2ccccc21 (stereo not drawn)	5.6	0.4	-9.4	-0.6	-0.2
CC(Cc1ccccc1)N1C(=O)c2ccccc2C1=O (stereo not drawn)	54.9*	2.2	-17.5	-0.5	-9.8	TRHR enhancer-2=-13.1;TRHR agonist-2=2.1%
COc1cc(C)c(CN2CCN(c3ccccc3)CC2)cc1C	3.3	3.1	-12.4	-0.1	-7.8
CCCC(=O)Nc1ccc(N2CCN(CC)CC2)c(Cl)c1	23.2	2.0	-41.0*	2.0	-11.9
Cc1ccccc1-n1c(O)c(/C=C/C=Nc2ccccc2)c(=O)[nH]c1=O	-1.6	40.6*	-10.3	32.0*	4.7	TRHR enhancer-2=?;TRHR agonist-2=20.6µM*
CN1CCN(c2cc([N+](=O)[O-])ccc2Cl)CC1	-0.4	1.2	-50.7*	0.2	-6.0
O=C(CN1CC=C(c2ccccc2)CC1)NC(=O)NCc1ccccc1	61.6*	4.6	-3.6	-0.9	-4.0	TRHR enhancer-2=?;TRHR agonist-2=2.6%
CCN(CC)c1ccc(N=Cc2c(O)n(-c3ccccc3)c(=O)[nH]c2=O)cc1	4.4	86.1*	-1.4	-1.2	-0.8
C=C(C=O)CC1CC(O)[C@]2(C)OC3C[C@@H]4OC5C[C@]6(C)O[C@]7(C)CCC8OC9C[C@]%10(C)OC(/C(C)=C\CO)C(O)CC%10OC9CC(C)C8OC7CC6O[C@]5(C)C/C=C\C4OC3CC2O1 (stereo partly drawn)	5.9	0.6	2.7	0.6	-7.3
CCC1(CC)C(=O)NC(=Nc2cccc(C(F)(F)F)c2)NC1=O	-5.5	30.6*	0.9	2.0	-9.2
CCCCCn1c(N)c(C(=O)NCCN2CCOCC2)c2nc3ccccc3nc21	0.0	15.0	9.2	0.9	0.8
Cc1ccc(-c2nc3ccccc3c(=O)n2-c2ccc(O)cc2)cc1	-2.8	1.5	-13.6	-0.5	4.8
O=C(NCCN1CCOCC1)c1ccc(Cl)nc1	0.7	1.7	18.2	74.9*	3.6	TRHR enhancer-2=5.5;TRHR agonist-2=0.5%
Cc1oc(-c2ccc(Cl)cc2)nc1CN1C(=O)CN=C(c2ccccc2)c2ccccc21	-2.9	4.7	-15.9	-0.2	-2.2
O=c1[nH]c(=O)n(C2CCCCC2)c(O)c1/C=C/C=Nc1ccccc1	16.9	174.8*	-0.9	63.3*	-8.8
CCN(CC)c1ccc(N=Cc2c(O)n(-c3ccccc3C)c(=O)[nH]c2=O)cc1	2.6	30.9*	-8.3	14.1	-2.8
Cc1cc(NC(=O)c2cccn(Cc3cccc([N+](=O)[O-])c3)c2=O)no1	-17.7	1.4	·	0.3	-0.3
O=C(COc1cccc(Cl)c1)N1CCN(CCc2ccncc2)CC1	2.9	-0.8	-7.3	-1.0	-0.3
CC(C)C12CN3CC(C(C)C)(CN(C1)C3c1ccccn1)C2=O (stereo not drawn)	-1.2	6.4	15.1	-0.2	0.3
CN(N=O)c1cc(O)ccc1O	4.0	2.7	-2.4	1.5	-3.5
Cc1ccc(-c2nc(CN3C(=O)CN=C(c4ccccc4)c4ccccc43)c(C)o2)cc1	20.3	2.9	3.4	0.8	5.6
SMILES	TRHR enhancer-1	D1 agonist	D1 antag	TRHR agonist-1	D1 PAM	others
O=C(COc1ccc(Cl)cc1)Nc1ccc(Cl)cc1C(=O)c1ccccc1	-6.3	1.5	8.1	-1.0	0.8
COc1cccc(/C=C/c2nc3ccccc3c(=O)n2-c2ccc(Cl)cc2)c1OC	0.1	-2.5	7.3	-0.3	0.1
CCOc1ccc(CN(CCc2ccc3c(c2)OCO3)Cc2ccc(CC)cc2)cc1	1.3	3.0	3.9	-0.5	-0.6
Cc1cccc(N2C(=O)/C(=C/c3ccc(N4CCN(C)CC4)o3)C(=O)NC2=S)c1C	-2.6	67.8*	5.7	20.1	1.6
C(CCc1nn[nH]n1)CCc1nn[nH]n1	4.8	5.4	-37.2*	-0.8	-2.2
O=C1NC(=O)C(=Cc2ccc(Oc3ccc([N+](=O)[O-])cc3)cc2)C(=O)N1	3.4	2.7	-35.9*	-2.3	9.7
CCCSc1nc2ccccc2c(=O)n1-c1ccccc1OC	-7.1	1.2	7.6	-0.2	0.2
Cc1cc(C=C(C#N)C#N)ccc1N1CCCC1	1.0	50.9*	-6.4	15.5	-4.5
O=C1CC(c2ccc(C(F)(F)F)cc2)c2c(c3ccccc3oc2=O)O1 (stereo not drawn)	0.2	2.6	0.3	1.4	0.1
COc1cccc(-n2c(/C=C/c3ccccc3O)nc3ccccc3c2=O)c1	1.1	4.8	-19.6	2.3	1.1
CCN(CC)c1ccc(N=Cc2c(O)n(Cc3ccccc3)c(=O)[nH]c2=O)cc1	4.3	36.6*!	-4.5	-0.7	-3.9
CCN(CC)CCCN=Cc1c(O)n(CCc2ccc(OC)c(OC)c2)c(=O)[nH]c1=O	22.5	2.1	5.5	0.2	-7.2
COc1ccc(-n2c(O)c(/C(C)=N/Nc3ccccc3)c(=O)[nH]c2=O)cc1	-20.1	0.8	-0.8	-0.4	0.7
O=C(Nc1ccccc1Cl)OC1CN2CCC1CC2 (stereo not drawn)	-2.7	13.9	-37.6*	3.8	-6.2
COc1ccccc1N1CCN(Cc2ccccc2Cl)CC1	0.2	2.2	10.6	-1.0	-2.7
Cc1ccc(Cn2nc(C)c(C=O)c2Cl)cc1	-5.8	1.7	-36.2*	-0.8	-4.6
CCOc1ccc(N2C(=O)NC(=O)/C(=C\c3ccccc3[N+](=O)[O-])C2=O)cc1	-2.1	1.2	-45.6*	0.7	4.5
O=c1c2ccccc2nc(-c2ccccc2)n1-c1ccc(O)cc1	46.5*	2.1	-18.0	0.1	-3.1	TRHR enhancer-2=3.9;TRHR agonist-2=-0.7%
CCOc1ccc(CN(CCc2ccc3c(c2)OCO3)Cc2cccc(Br)c2)cc1	-0.5	3.6	-12.8	-1.0	-0.6
CCc1ccc(-n2nc(C)c3c2NC(=O)CSC3c2ccccc2C)cc1 (stereo not drawn)	-5.5	0.1	14.7	-0.8	-2.1
CCOc1cccc(CNC2CN3CCC2CC3)c1 (stereo not drawn)	-1.2	2.9	-50.8*	0.6	-6.6
COc1ccc2[nH]c(C)c(CCNCc3cn(C)c4ccccc34)c2c1	-5.6	41.2*	-54.9*	3.4	-11.2
COc1ccc(-c2nc(CN3C(=O)CN=C(c4ccccc4Cl)c4cc(Cl)ccc43)c(C)o2)cc1OC	-10.2	0.7	9.8	-0.1	1.4
N#CC(C#N)=NNc1ccc(-n2ccc(C(F)(F)F)n2)cc1	-9.7	32.9*	-36.0*	9.1	-14.5

Screening data as filed in PubChem BioAssay.
